# In the supplement of paper PMC13380429:
# Unmarked numbers belong to inactive results.
# Tested on: Vero E6 infected with SARS-CoV-2
# Test: inhibition of SARS-CoV-2 cytopathic effect; higher = more antiviral protection, active = above 15
# Conditions: 48 h
SMILES,inhibition of SARS-CoV-2 cytopathic effect (1 nM) [%],inhibition of SARS-CoV-2 cytopathic effect (8.33 nM) [%],inhibition of SARS-CoV-2 cytopathic effect (100 nM) [%],inhibition of SARS-CoV-2 cytopathic effect (833.33 nM) [%],inhibition of SARS-CoV-2 cytopathic effect (10000 nM)
Cc1nc2sccn2c(=O)c1CCN1CCC(=C(c2ccccc2)c2ccc(F)cc2)CC1,1.18,-2.89,0.46,2.57,1.02%
CC(C)(C)c1cc(C(C)(C)C)c2c(c1)C(O)(C(F)(F)F)C(=O)O2 (racemic),5.52,2.66,4.61,-0.2,-1.15%
CN1CCc2cc3c(cc2[C@H]1[C@@H]1OC(=O)c2c1ccc1c2OCO1)OCO3 [bicuculline-(+)],0.45,1.6,0.39,0.32,0.5%
Nc1ccc(O)c(C(=O)O)c1 [mesalazine],1.06,-2.08,1.03,-1.05,-2.08%
CSc1nc(NC2CCCC2)c([N+](=O)[O-])c(NC2CCCC2)n1,-0.65,-0.38,1.31,-0.4,-0.11%
COc1c(C)c2c(c(O)c1C/C=C(\C)CCC(=O)O)C(=O)OC2 [mycophenolic-acid],-0.65,-1.16,0.96,2.06,12.9%
N=C(N)NN=C1C=CC(=NNC(N)=S)C=C1 [ambazone],1.75,1.52,1.46,1.18,-0.05%
O=C1[O][SbH]23[O]C(=O)C([O]2)C2[O][SbH]4([O]C(=O)C([O]4)C1[O]3)[O]C2=O [antimonyl],0.49,0.38,-2.02,0.19,-10.4%
COc1ccc(CCNCC(O)COc2cccc(C)c2)cc1OC (stereo not given) [bevantolol],-3.29,-3.57,-4.47,-3.25,-5.37%
Cc1cc(CC(C)CC(C)(C)C)n(O)c(=O)c1 (stereo not given) [piroctone-olamine],-1.12,3.7,3.23,1.26,-1.5%
C[C@@H]1CCN(C(=O)CC#N)C[C@@H]1N(C)c1ncnc2[nH]ccc12,-0.74,0.22,-0.47,-2.11,-0.5%
Cc1[nH]nc(C(F)(F)F)c1Cc1sc2c(c1C(=O)N1C[C@](C)(O)CO1)c(=O)n(C)c(=O)n2C(C)C,1.31,-1.35,1.71,0.45,2.23%
CC(=O)SCCC(=O)N1[C@H](C)CCC[C@@H]1C(=O)O [methiopril],-1.78,-1.6,3.1,0.4,1.04%
CCCCCCCCc1ccc(-c2ccc(C(=O)O)cc2)cc1,-0.05,1.54,1.52,3.77,1.83%
C#Cc1cccc(Nc2ncnc3cc(OC)c(OCCCCCCC(=O)NO)cc23)c1,1.1,5.38,-0.94,-6.89,-28%
Brc1c(NC2=NCCN2)ccc2nccnc12 [brimonidine],4.55,0.66,0.75,2.72,0.94%
CCS(=O)(=O)N(Cc1cccnc1)c1cccc(-c2ccc(C#N)cc2)c1,1.24,1.74,1.23,4.38,8.38%
CN(C)[C@@H]1C(O)=C(C(N)=O)C(=O)[C@@]2(O)C(O)=C3C(=O)c4c(O)ccc(Cl)c4[C@@H](O)[C@H]3C[C@@H]12 [demeclocycline],1.68,1.08,0.96,1.19,2.34%
CN1C[C@H](C(=O)N[C@]2(C)O[C@@]3(O)[C@@H]4CCCN4C(=O)[C@H](Cc4ccccc4)N3C2=O)C[C@@H]2c3cccc4[nH]cc(c34)C[C@H]21 [dihydroergotamine],0.49,0.5,2.21,-0.8,2.88%
OC[C@@H](O)[C@@H](O)[C@H](O)[C@@H](O)CO [sorbitol],0.49,-0.64,-0.23,1.86,1.46%

SMILES,inhibition of SARS-CoV-2 cytopathic effect (1 nM) [%],inhibition of SARS-CoV-2 cytopathic effect (8.33 nM) [%],inhibition of SARS-CoV-2 cytopathic effect (100 nM) [%],inhibition of SARS-CoV-2 cytopathic effect (833.33 nM) [%],inhibition of SARS-CoV-2 cytopathic effect (10000 nM)
Clc1ccc(Cn2c(CN3CCCC3)nc3ccccc32)cc1 [clemizole],-3.82,-2.64,-3.58,-3.06,-6.74%
c1cc2c(c(N3CCNCC3)c1)OCCO2 [eltoprazine],3.51,2.36,2.47,-1.11,-4.55%
C[C@@H]1CN(CCCn2c3ccccc3c3ccccc32)C[C@H](C)N1 [rimcazole],-0.92,-0.33,0.18,-2.52,31.1% (active)
Oc1ccc2c3c1O[C@H]1c4c(c5ccccc5n4Cc4ccccc4)C[C@@]4(O)[C@@H](C2)N(CC2CC2)CC[C@]314 [N-benzylnaltrindole],0.62,0.67,2.73,-0.06,34% (active)
C[C@@H](Oc1cc(-n2cnc3ccc(CN4CCN(C)CC4)cc32)sc1C(N)=O)c1ccccc1C(F)(F)F,1.38,0.72,1.12,-3.55,54.8% (active)
NC(=O)C1=CN([C@@H]2O[C@H](COP(=O)(O)OP(=O)(O)OC[C@H]3O[C@@H](n4cnc5c(N)ncnc54)[C@H](OP(=O)(O)O)[C@@H]3O)[C@@H](O)[C@H]2O)C=CC1,0.75,3.17,2.16,0.8,-1.27%
C=CCOc1ccccc1OCC(O)CNC(C)C (stereo not given) [oxprenolol],1.58,-0.87,-1.99,-0.79,-0.79%
C[C@@H]1CC[C@@]2(OC1)O[C@H]1C[C@H]3[C@@H]4CC=C5C[C@@H](O[C@@H]6O[C@H](CO)[C@@H](O[C@@H]7O[C@@H](C)[C@H](O)[C@@H](O)[C@H]7O)[C@H](O)[C@H]6O[C@@H]6O[C@@H](C)[C@H](O)[C@@H](O)[C@H]6O)CC[C@]5(C)[C@H]4CC[C@]3(C)[C@H]1[C@@H]2C [dioscin],-2.63,0.88,-2.63,0.22,-12.2%
Cc1nc(-c2ccc(OCC(C)C)c(C#N)c2)sc1C(=O)O [febuxostat],-0.9,-0.46,-0.43,2.99,1.58%
O=C1CC[C@@](c2ccccc2)(C2CCN(Cc3ccc(I)cc3)CC2)C(=O)N1 [iododexetimide],1.14,-0.02,-0.5,-1.35,-6.84%
Nc1ccc(/N=N/c2ccccc2)c(N)n1 [phenazopyridine],1.34,0.46,0.72,1.24,0.27%
N[C@H](Cc1ccccc1)C(=O)O [D-phenylalanine],2.99,-0.14,2.52,0.27,0.05%
N=C(N)c1ccc(/C=C/c2ccc(C(=N)N)cc2O)cc1 [hydroxystilbamidine],-3.2,-1.76,-5.12,-3.2,-1.16%
c1cc(-c2sc(-c3ccncc3)c(-c3ccncc3)c2-c2ccncc2)ccn1,-1.78,-0.14,-3.51,-4.39,-5.36%
"OCc1ccc(CO)o1 [2,5-furandimethanol]",-0.97,0.38,0.27,2.21,0.97%
NC(=O)c1cccnc1 [nicotinamide],-0.85,1.53,-1.16,2.49,7.29%
N#Cc1ccc(N(Cc2ccc(Br)cc2)n2cnnc2)cc1,1.03,-0.63,3.36,2.99,-2.52%
CN1C2CCCC1CC(NC(=O)c1nn(C)c3ccccc13)C2 (stereo not given) [granisetron],3.53,4.21,-1.14,-2.63,-4.21%
COc1cc(C(=S)N2CCOCC2)ccc1O [vanitiolide],-0.99,-1.31,-0.6,2.4,-0.14%
